Source: PubChem BioAssay (National Center for Advancing Translational Sciences (NCATS))
Compounds with a hit are over-represented: about 0.88% of the library has one in this group of screens.
KAT2A inh = blocks human GCN5L2 histone acetyltransferase | Q92830 | GCN5L2 HAT assay, ThioGlo1 CoA-SH fluorescence | Potency, µM (series often up to 58.9 µM), inactives show top-dose activity change, negative = inhibition, actives largely listed as inhibitors | 390,000 compounds, 0.21% hits | AID 504327; further: on the % scale 0 is the no-effect control and ±100 the full control effect
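GCN5L2 (20 nM) in 50mM HEPES pH 7.5, 0.1mM EDTA, 0.01% Tween-20 preincubated 15 min with compounds at room temperature. Reaction started with H3(1-25) 75uM, acetyl-CoA 70uM, ThioGlo1 50uM; CoA-thiol fluorescence (Ex340/Em540) read at 0 and 20 min.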
RECQ1 inh = blocks DNA unwinding by human RECQ1; P46063; RECQ1 DNA unwinding, red fluorescence kinetic read; Potency, µM (doses to about 57.3 µM), without a hit: at the top dose activity, negative = inhibition, hits mostly inhibitors; 240,000 compounds, 0.54% hits; AID 2549;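 further: plate controls were vehicle for no effect and no enzyme for full effect; nearly all actives have a fitted effect of over 30% in size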
Target sequence (P46063 whole entry, looked up): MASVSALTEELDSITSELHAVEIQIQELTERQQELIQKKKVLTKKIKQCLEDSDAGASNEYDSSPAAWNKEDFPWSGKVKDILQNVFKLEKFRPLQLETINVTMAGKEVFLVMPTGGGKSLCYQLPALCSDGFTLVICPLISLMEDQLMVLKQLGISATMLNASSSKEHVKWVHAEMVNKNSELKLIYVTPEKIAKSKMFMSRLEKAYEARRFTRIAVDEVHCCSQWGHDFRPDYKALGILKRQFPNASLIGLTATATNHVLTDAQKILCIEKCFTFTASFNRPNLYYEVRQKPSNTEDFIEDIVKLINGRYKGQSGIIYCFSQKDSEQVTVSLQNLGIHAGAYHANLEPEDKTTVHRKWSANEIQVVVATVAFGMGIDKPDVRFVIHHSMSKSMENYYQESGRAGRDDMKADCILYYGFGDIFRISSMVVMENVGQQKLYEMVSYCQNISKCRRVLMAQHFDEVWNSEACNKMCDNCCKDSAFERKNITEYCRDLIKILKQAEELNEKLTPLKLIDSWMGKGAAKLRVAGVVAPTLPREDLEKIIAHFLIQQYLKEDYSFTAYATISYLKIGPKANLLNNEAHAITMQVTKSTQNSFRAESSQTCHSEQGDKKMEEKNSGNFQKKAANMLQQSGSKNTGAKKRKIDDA
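50 nM RECQ1T1 preincubated 15 min with compound in Tris pH 8.0 buffer with MgCl2, DTT, Tween-20 and 2.5 ug/ml poly(dI-dC); started with 200 nM TAMRA/BHQ-2 forked duplex and 2 mM ATP. Unwinding read as fluorescence (525/598 nm), two reads 2 h apart.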
ERG Ets-DNA blk = inhibitors of human ERG Ets domain-DNA interaction; P11308; Potency, µM (doses to about 76.9 µM), without a hit: top-dose FP activity, negative = inhibition, hits mostly inhibitors; AID 624246; fluorescence polarization, His-ERG Ets domain / labelled DNA; 370,000 compounds, 0.028% hits; active means well fitted inhibition curve with a large enough effect in the polarisation, with a control signal flat; inconclusive means small, poorly fitted or top-dose-only effect, or effect the other way, or a change in a side signal; inactive means no such curve, though single readings can be large or run the other way; the % refers to the polarisation;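 further: polarization taken with two DNA probes labelled with fluorescein and Texas red; % of control where 0% means no effect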
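His-tagged ERG Ets domain (1 uM in the protein solution; 300mM KCl, 50mM Tris-HCl, 1mM EDTA, 1mM DTT, pH 7.5) received compound, then a probe mix of 5 nM fluorescein-DNA and 100nM Texas-615-DNA. Fluorescence polarization was read for both dyes.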
APE1 inh-1 = blocks human APE1 abasic DNA cleavage. P27695. recombinant APE1, TAMRA/BHQ-2 abasic DNA cleavage fluorescence. Potency, µM (series often up to 65.8 µM), for the others: at the highest dose activity change, negative = inhibition, usual class: inhibitors. 350,000 compounds, 0.35% hits. AID 2517;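 further: plate controls were vehicle for no effect and reference inhibitor for full effect; nearly all actives have a fitted effect of over 55% in size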
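Kinetic fluorescence read (525 ex/598 em nm, three reads 60 s apart) of AP-site incision; signal = third minus first read. Enzyme 0.75 nM, dual-labelled THF duplex 50 nM, compound preincubation 15 min RT.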
BLM inh = inhibitors of human Bloom syndrome helicase BLM; P54132; recombinant BLM DNA unwinding, fluorescence dequenching; Potency, µM (titrated, usually from 56.1 µM), for the others: at the top dose activity change, negative = inhibition, hits mostly inhibitors; 350,000 compounds, 0.2% hits; AID 2528;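 further: plate controls were vehicle for no effect and no enzyme for full effect; nearly all actives have a fitted effect of over 35% in size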
WRN helicase inh = inhibitors of human WRN helicase | Potency, µM (highest dose often 114 µM), without a hit: at the top dose activity change, negative = inhibition, actives largely listed as inhibitors | Q14191 | 360,000 compounds, 0.46% hits | WRN helicase unwinding, fluorescent forked duplex, kinetic; further: on the % scale 0 is the no-effect control and ±100 the full control effect; nearly all actives have a fitted effect of over 55% in size
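WRN at 20 nM final was preincubated with compound for 15 min at room temperature; reaction started with 100 nM forked duplex oligonucleotide carrying fluorophore and quencher plus 2 mM ATP (final). Unwinding followed kinetically by red fluorescence (ex 525/em 598 nm).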
DNA dye displace = DNA dye displacement counter-screen activity; shares compounds with APE1 inh-1; DNA fluorescent dye displacement counterscreen, fluorescence; Potency, µM (series often up to 28.5 µM), for inactives: top-dose activity change, negative = inhibition, actives largely listed as inhibitors; 480 compounds, 7% hits; AID 2564;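 further: loss of thiazole orange fluorescence as the dye is displaced from duplex DNA; 0% = ThO with dsDNA and no compound and -100% = ThO without dsDNA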
Endo IV inh = counter-screen for APE1 inhibitors: inhibitors of E. coli endonuclease IV; shares compounds with APE1 inh-1; E. coli Endo IV, fluorogenic AP-site DNA cleavage; Potency, µM (series often up to 27.1 µM), without a hit: top-dose activity change, negative = inhibition, most hits filed as inhibitors; 560 compounds, 4% hits; AID 2565;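 further: plate controls were uninhibited enzyme wells for no effect and no enzyme buffer wells for full effect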
APE1 inh-2 = APE1 (human) endonuclease inhibition, confirmation | shares compounds with APE1 inh-1 | purified APE1, fluorogenic abasic-site DNA cleavage | Potency, µM (series often up to 57.1 µM), for inactives: at the top dose activity change, negative = inhibition, actives largely listed as inhibitors | 750 compounds, 44% hits | AID 2572; further: on the % scale 0 is the no-effect control and ±100 the full control effect; nearly all actives have a fitted effect of over 30% in size
APE1 FP inh = APE1 (human) DNA binding inhibition, fluorescence polarization | shares compounds with APE1 inh-1 | APE1 binding to TAMRA-labelled double-stranded DNA, fluorescence polarization displacement | Potency, µM (doses to about 28.5 µM), without a hit: at the top dose activity, negative = inhibition, usual class: inhibitors | 480 compounds, 7% hits | AID 2573; further: on the % scale 0 is the no-effect control and ±100 the full control effect
The depositor's hits bear a star; i = inactive; ? = inconclusive; . = no result given; [ ] = dose if it differs, or a comment. Unless noted, the call rests on the fitted dose curve; in most records, active means well fitted curve in the direction sought with a large enough effect; inconclusive means small, poorly fitted or top-dose-only effect, or another doubt; inactive means no such curve, though single readings can be large; an effect the other way counts as inactive or inconclusive. Potency means the concentration at half of the fitted maximal effect.

SMILES	KAT2A inh	RECQ1 inh	ERG Ets-DNA blk	APE1 inh-1	BLM inh	WRN helicase inh	Endo IV inh	APE1 inh-2	others
C/C(=N\NC(=O)c1ccc2nc[nH]c2c1)c1ccc([N+](=O)[O-])cc1	-5%	-5%	.	3%	5%	.	.	-22%
Cc1cc2c3c(cccc3n1)C(=O)c1ccccc1-2	.	-8%	.	?	20%	.	6%	?	DNA dye displace=?;APE1 FP inh=2.5µM*
NCc1ccccc1CC(=O)N[C@@H]1C(=O)N2C(C(=O)O)=C(CSc3nnnn3CC(=O)O)CS[C@H]12	.	.	.	-10%[21 µM]	.	.	.	.
CCOCCCNC(=O)CN1C(=O)CCn2nc(-c3cccn3C)cc21	-8%	.	2%	.	-3%	.	.	.
COc1ccc(NC(=O)CSc2sc3c(O)cc(=O)[nH]c3c2C#N)c(OC)c1	-11%	.	-6%	1%	?	?	.	.
Cn1c(SCC(=O)Nc2ccc3nc(SCC(=O)N4CCCC4)sc3c2)nnc1-c1ccccc1	-15%	?	4%	?	-27%	?	.	-39%
Clc1cccc(-c2ccc(CNCCSc3nnnn3-c3ccccc3)o2)c1	-14%	.	0%	.	-6%	.	.	.
CC1(CC(=O)N/N=C/c2cc([N+](=O)[O-])c(O)cc2O)OCCO1	-6%	-27%	-15%	14µM*	-10%	?	-4%	13µM*	DNA dye displace=?;APE1 FP inh=?
CCN(CC)Cc1cc(O)c(CN(CC)CC)cc1O	1%	25µM*	-9%	6.3µM*	-2%	50µM*	.	?
NC(=O)CSc1ncc2c(n1)-c1ccccc1N(Cc1cccc(F)c1)S2(=O)=O	-6%	.	12%	.	-5%	.	.	.
O=C(O)c1ccc(-c2ccccc2C(F)(F)F)s1	-13%[88.6 µM]	0%[126 µM]	.	-4%[120 µM]	2%[120 µM]	.	.	.
COc1ccc(-n2nc3c(=O)[nH][nH]c3cc2=O)cc1	-10%	-26%	-2%	?	-29%	?	.	?
Cc1ccc(C(=O)O)cc1-c1ccc(/C=C2\SC(=O)N(CC(=O)Nc3ccccc3)C2=O)o1	-17%	-17%	-9%	?	-6%	?	.	40µM*
C=C(C)C(=O)Nc1cccc(C2=NOC3(C2)C[C@H](C(N)=O)N(C(=O)c2ccccc2)C3)c1 (some centres undefined)	-1%	i	-11%	-5%	1%	-6%[11.6 µM]	.	.
OCc1cc2c(cn1)[nH]c1ccccc12	?	19%	.	-2%	.	.	.	.
CC1=Nc2ccccc2/C1=C\c1nc(-c2ccccc2)oc1O	-6%	-8%	-1%	-5%	-11%	-3%	.	.
NC(=O)COC(=O)c1cccc(S(=O)(=O)N2CCN(c3ccccc3)CC2)c1	-9%	-3%	7%	11%	-5%	8%	.	.
